Test results: PubChem BioAssay (Tox21)
“And” between values parts separate entries of the source, which are not always exact repeats. Equal values may be shown once. Inconclusive results are not listed. Entries that show only a call come without a potency. Some structures have more than one record in an assay (separate samples or runs), and their calls can disagree. The source made the active and inactive calls. Unless noted, calls follow the shape of the dose curve; as a rule, active = well fitted curve in the direction sought with a large enough effect in the repeat runs; inconclusive = weak or mixed curves; inactive = no such curve, though single readings can be large; an effect the other way counts as inactive or inconclusive.

How the values were obtained:
[1] = qHTS assay to identify small molecule agonists of the estrogen receptor alpha (ER-alpha) signaling pathway in the presence of an antagonist - cell viability counter screen (AID 1259386);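 also: series mostly up to about 92 µM; cells exposed to compounds for 22 h at 37 °C before the viability read; nearly all actives have a fitted effect of over 30% in size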
Outline: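 Viability counter screen using VM7Luc4E2 (full-length ER-alpha, four ERE-luciferase). The cells were treated with compounds alongside ICI-182,780 10.0nM for 22hr, and live-cell protease fluorescence was quantified with CellTiter-Fluor.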

[2] = biological target: Progesterone receptor (Homo sapiens) (UniProt P06401); experiment: qHTS assay to identify small molecule agonists of the progesterone receptor (PR) signaling pathway (AID 1346784; calls by dose curve; also: nearly all actives have a fitted effect of over 30% in size)
Outline: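 Cells (PR-UAS-bla HEK 293T, GripTite) were plated in assay medium containing 2% charcoal-stripped FBS and incubated 6 hr. Test compounds in DMSO were added for 16 hr at 37C. FRET substrate was then loaded for 2 hr at room temperature before fluorescence reading.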

[3] = biological target: Progesterone receptor (Homo sapiens) (UniProt P06401); experiment: qHTS assay to identify small molecule antagonists of the progesterone receptor (PR) signaling pathway (AID 1346795; active = well fitted inhibition curve with a large enough effect in the signal ratio in the repeat runs, not every such curve was filed as active; the % refers to the signal ratio)
Outline: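 Antagonist mode: compounds tested against 1 nM (final) promegestone stimulation in HEK293T cells expressing PR-UAS-bla reporter, 16 hr at 37C, 5% CO2; beta-lactamase activity detected via B/G FRET substrate after 2 hr at room temperature.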

[4] = qHTS assay to identify small molecule antagonists of the progesterone receptor (PR) signaling pathway - cell viability counter screen (AID 1346798); also: series mostly up to about 92 µM; nearly all actives have a fitted effect of over 50% in size
Outline: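 Counter screen for cytotoxicity: viability of PR-UAS-bla HEK293T cells was measured with CellTiter-Glo luminescence following 16 hr compound exposure in the presence of R5020.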

[5] = qHTS assay to identify small molecule agonists of the progesterone receptor (PR) signaling pathway - cell viability counter screen (AID 1346799; calls by dose curve; also: nearly all actives have a fitted effect of over 45% in size)
Outline: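 Cells (PR-UAS-bla HEK293T) are plated at 3,000/well in 2% charcoal-stripped FBS medium, rested 6 hr, dosed and incubated 16 hr at 37C. CellTiter-Glo is then added and luminescence measured after 30 min at room temperature.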

[6] = qHTS assay to identify small molecule antagonists of the TGF-beta/Smad signaling pathway - cell viability counter screen (AID 1346824); also: nearly all actives have a fitted effect of over 50% in size
Outline: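 SBE-bla HEK 293T cells, incubated overnight, then compound plus 0.25 ng/mL TGF-beta1 (stock added) for 5 hr at 37 C. Viability was read in the same wells by CellTiter-Glo luminescence after 30 min at room temperature.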

[7] = qHTS assay to identify small molecule agonists of the TGF-beta/Smad signaling pathway (AID 1346859; active = well fitted activation curve with a large enough effect in the signal ratio in the repeat runs, not every such curve was filed as active; the % refers to the signal ratio; also: series mostly up to about 77 µM)
Outline: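 Reporter line: HEK 293T with stably integrated SBE-controlled beta-lactamase. Compound exposure lasts 5 hr at 37 C and 5% CO2; substrate loading follows for 2 hr at room temperature, with emission read at 460 and 530 nm.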

[8] = biological target: Thyrotropin-releasing hormone receptor (Homo sapiens) (UniProt P34981); experiment: qHTS assay to identify small molecule antagonists of the thyrotropin-releasing hormone receptor (TRHR) signaling pathway (AID 1346877; active = well fitted inhibition curve with a large enough effect in the repeat runs, not every such curve was filed as active; also: series mostly up to about 51 µM)
Outline: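 Following an 18 h incubation at 37 °C and a 2 h calcium dye load, TRHR-HEK293 cells were exposed to compound (5 min, room temperature) and challenged with TRH, 1 nM final.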

[9] = biological target: Thyrotropin-releasing hormone receptor (Homo sapiens) (UniProt P34981); experiment: qHTS assay to identify small molecule agonists of the thyrotropin-releasing hormone receptor (TRHR) signaling pathway (AID 1346891; calls by dose curve;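 also: HEK293 cells expressing TRHR with calcium dye readout; series mostly up to about 58 µM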)
Outline: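 Cells: TRHR-Hek293, seeded and incubated 18 h. Dye loading: 2 h at 37 °C. Compound added from DMSO stock by pin tool. Read-out: kinetic calcium fluorescence over 3 min.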

[10] = Caspase-3/7 induction in HepG2 cells by small molecules, qHTS assay (AID 1346978); also: nearly all actives have a fitted effect of over 15% in size
Outline: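 Wild-type HepG2 cells, 2,000/well, settled 5 hr at 37 C and 5% CO2, then compound-treated for 17 hr; caspase-3/7 activity read by luminescent Caspase-Glo 3/7 after 30 min at room temperature.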

[11] = Caspase-3/7 induction in CHO-K1 cells by small molecules, qHTS cell viability counter screen (AID 1346979); also: nearly all actives have a fitted effect of over 35% in size
Outline: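 Cytotoxicity counter screen run in parallel with the caspase-3/7 assay: CHO-K1 cells, 16hr compound treatment at 37C, then CellTiter-Fluor for 1hr before fluorescence reading.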

[12] = Caspase-3/7 induction in CHO-K1 cells by small molecules, qHTS assay (AID 1346980); also: nearly all actives have a fitted effect of over 15% in size
Outline: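 Wild-type CHO-K1 cells exposed to compounds for 17hr at 37 C, 5% CO2. Caspase-3/7 activity then measured by Caspase-Glo 3/7 luminescence after 30min at room temperature.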

[13] = Caspase-3/7 induction in HepG2 cells by small molecules, qHTS cell viability counter screen (AID 1346981); also: series mostly up to about 92 µM; nearly all actives have a fitted effect of over 30% in size
Outline: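 Viability determined by CellTiter-Fluor fluorescence in HepG2 wells also used for the luminescent Caspase-Glo 3/7 read. Compounds were present for 16 hr at 37 C, 5% CO2 before reagent addition.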

[14] = biological target: Nuclear receptor subfamily 1 group I member 2 (Rattus norvegicus) (UniProt Q9R1A7); experiment: Rat pregnane X receptor (rPXR) activation by small molecules, qHTS assay (AID 1346983); settings: rPXR luciferase reporter cells, One-Glo luminescence, 24 h; stronger effect = higher value; also: nearly all actives have a fitted effect of over 20% in size
Outline: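 Cell-based rPXR activation assay: rPXR cells, 2,000 per well, rested 5hr at 37 C, then exposed to compounds in DMSO for 24 hr at 37 C. Luciferase activity read by One-Glo luminescence after 30 min at room temperature.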

[15] = biological target: Nuclear receptor subfamily 1 group I member 2 (Homo sapiens) (UniProt O75469); experiment: CYP3A4 induction through human pregnane X receptor (PXR) by small molecules, qHTS assay (AID 1346984); also: nearly all actives have a fitted effect of over 40% in size
Outline: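 Readings come from a luciferase reporter: DPX-2 cells, which are HepG2 cotransfected with PXR and a CYP3A4-promoter construct, were exposed to test compounds for 24 h at 37C before One-Glo detection.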

[16] = biological target: Cytochrome P450 2D6 (Homo sapiens) (UniProt P10635); experiment: Cytochrome P450 Family 2 Subfamily D Member 6 (CYP2D6) small molecule antagonists: luciferase reporter qHTS assay (AID 1671196); also: nearly all actives have a fitted effect of over 50% in size; also: potency is read from the fitted curve at half-maximal effect
Outline: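 Each well received CYP2D6 with its proluciferin substrate and chemical, sat 10 min, then got NADPH regeneration solution for 1 h at room temperature. Luminescence in RLU served as the activity measure.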

[17] = biological target: Cytochrome P450 2C19 (Homo sapiens) (UniProt P33261); experiment: Cytochrome P450 Family 2 Subfamily C Member 19 (CYP2C19) small molecule antagonists: luciferase reporter qHTS assay (AID 1671197); also: nearly all actives have a fitted effect of over 65% in size; also: potency is read from the fitted curve at half-maximal effect
Outline: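 First, compounds are pinned into enzyme-substrate mix and held 10 min at room temperature. Second, NADPH regeneration solution is added and plates incubate 1 h at 37C. Third, detection reagent is added and luminescence read after 20 min.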

[18] = Human pregnane X receptor (PXR) small molecule agonists, qHTS cell viability counter screen (AID 1346977); also: nearly all actives have a fitted effect of over 50% in size
Outline: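 Cytotoxicity counter screen run in the same wells as the PXR luciferase assay, using PXR-Luc HepG2 cells in charcoal-stripped serum medium. Viability: CellTiter-Fluor fluorescence after 24hr compound treatment.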

[19] = biological target: Nuclear receptor subfamily 1 group I member 2 (Homo sapiens) (UniProt O75469); experiment: Human pregnane X receptor (PXR) small molecule agonists, qHTS assay (AID 1346982); also: nearly all actives have a fitted effect of over 35% in size
Outline: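 Compound-induced hPXR transactivation of a CYP3A4 luciferase reporter was scored in HepG2 PXR-Luc cells over 24 hr at 37 C, 5% CO2, by luminescence.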

[20] = qHTS assay to identify small molecule agonists of the TGF-beta/Smad signaling pathway - cell viability counter screen (AID 1346829); also: top concentration of the series differs between compounds; nearly all actives have a fitted effect of over 45% in size
Outline: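 HEK 293T SBE-bla line, 5 hr compound exposure at 37 C, multiplexed CellTiter-Glo viability read by luminescence.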

Cytochrome P450 2C19 (Homo sapiens), sequence (P33261 whole entry, looked up): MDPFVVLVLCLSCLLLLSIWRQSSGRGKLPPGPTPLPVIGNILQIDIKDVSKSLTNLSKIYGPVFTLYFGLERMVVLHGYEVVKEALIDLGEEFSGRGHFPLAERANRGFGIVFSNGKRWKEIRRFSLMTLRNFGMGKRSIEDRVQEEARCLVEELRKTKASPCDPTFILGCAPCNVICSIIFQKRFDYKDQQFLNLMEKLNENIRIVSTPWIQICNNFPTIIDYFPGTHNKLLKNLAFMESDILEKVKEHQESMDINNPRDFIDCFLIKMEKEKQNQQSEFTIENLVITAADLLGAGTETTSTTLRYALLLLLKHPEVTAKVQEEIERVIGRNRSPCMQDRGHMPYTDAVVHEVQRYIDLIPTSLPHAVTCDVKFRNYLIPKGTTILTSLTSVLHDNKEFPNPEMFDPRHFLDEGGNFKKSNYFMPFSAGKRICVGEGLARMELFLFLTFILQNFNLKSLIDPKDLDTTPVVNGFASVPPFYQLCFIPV
Progesterone receptor (Homo sapiens), sequence (P06401 whole entry, looked up): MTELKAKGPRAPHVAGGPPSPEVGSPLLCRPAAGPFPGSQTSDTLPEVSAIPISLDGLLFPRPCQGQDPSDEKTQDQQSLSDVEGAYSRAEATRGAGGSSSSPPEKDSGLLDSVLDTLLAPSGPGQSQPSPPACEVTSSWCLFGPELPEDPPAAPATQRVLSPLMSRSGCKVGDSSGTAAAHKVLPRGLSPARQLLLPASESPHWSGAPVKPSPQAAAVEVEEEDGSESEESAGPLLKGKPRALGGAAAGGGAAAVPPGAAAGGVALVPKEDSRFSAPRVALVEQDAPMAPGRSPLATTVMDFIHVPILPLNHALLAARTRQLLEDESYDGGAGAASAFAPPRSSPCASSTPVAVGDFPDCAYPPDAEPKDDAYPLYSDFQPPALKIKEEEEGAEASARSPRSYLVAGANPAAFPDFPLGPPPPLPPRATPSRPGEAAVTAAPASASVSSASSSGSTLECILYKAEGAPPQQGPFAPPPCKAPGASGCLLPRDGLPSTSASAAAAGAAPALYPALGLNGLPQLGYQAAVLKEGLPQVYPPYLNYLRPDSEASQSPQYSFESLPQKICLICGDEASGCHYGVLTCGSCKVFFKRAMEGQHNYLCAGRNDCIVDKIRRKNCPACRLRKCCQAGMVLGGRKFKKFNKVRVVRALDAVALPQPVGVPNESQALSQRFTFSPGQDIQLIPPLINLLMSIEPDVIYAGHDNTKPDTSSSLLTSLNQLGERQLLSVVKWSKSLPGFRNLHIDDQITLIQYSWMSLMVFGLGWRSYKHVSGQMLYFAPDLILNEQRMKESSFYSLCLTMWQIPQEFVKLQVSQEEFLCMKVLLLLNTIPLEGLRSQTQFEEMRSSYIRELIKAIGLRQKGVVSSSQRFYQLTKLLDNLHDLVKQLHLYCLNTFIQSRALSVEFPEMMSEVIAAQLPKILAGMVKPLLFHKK
Nuclear receptor subfamily 1 group I member 2 (Homo sapiens), sequence (O75469 whole entry, looked up): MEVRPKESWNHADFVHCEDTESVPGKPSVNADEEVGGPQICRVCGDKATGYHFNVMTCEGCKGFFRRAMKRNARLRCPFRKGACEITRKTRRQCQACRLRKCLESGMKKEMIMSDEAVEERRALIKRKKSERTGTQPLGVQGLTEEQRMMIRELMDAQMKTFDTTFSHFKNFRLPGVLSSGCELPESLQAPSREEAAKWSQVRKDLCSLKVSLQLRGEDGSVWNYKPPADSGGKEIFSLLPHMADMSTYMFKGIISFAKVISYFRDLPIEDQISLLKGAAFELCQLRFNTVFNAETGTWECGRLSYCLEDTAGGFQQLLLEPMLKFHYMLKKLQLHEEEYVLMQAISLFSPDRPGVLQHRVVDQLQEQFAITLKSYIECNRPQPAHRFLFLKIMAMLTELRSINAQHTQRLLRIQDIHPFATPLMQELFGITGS
Nuclear receptor subfamily 1 group I member 2 (Rattus norvegicus), sequence (Q9R1A7 whole entry, looked up): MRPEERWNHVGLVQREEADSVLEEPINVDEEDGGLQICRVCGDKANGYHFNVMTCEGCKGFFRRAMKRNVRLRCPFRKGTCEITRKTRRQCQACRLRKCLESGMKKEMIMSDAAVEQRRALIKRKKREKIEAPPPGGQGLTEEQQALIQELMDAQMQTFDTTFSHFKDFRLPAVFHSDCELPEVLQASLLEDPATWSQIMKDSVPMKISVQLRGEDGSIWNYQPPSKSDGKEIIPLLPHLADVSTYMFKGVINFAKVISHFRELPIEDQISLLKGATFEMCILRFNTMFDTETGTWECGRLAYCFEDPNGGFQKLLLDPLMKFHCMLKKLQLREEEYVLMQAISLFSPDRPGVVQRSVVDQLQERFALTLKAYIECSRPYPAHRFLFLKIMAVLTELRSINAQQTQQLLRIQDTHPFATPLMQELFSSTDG
Cytochrome P450 2D6 (Homo sapiens), sequence (P10635 whole entry, looked up): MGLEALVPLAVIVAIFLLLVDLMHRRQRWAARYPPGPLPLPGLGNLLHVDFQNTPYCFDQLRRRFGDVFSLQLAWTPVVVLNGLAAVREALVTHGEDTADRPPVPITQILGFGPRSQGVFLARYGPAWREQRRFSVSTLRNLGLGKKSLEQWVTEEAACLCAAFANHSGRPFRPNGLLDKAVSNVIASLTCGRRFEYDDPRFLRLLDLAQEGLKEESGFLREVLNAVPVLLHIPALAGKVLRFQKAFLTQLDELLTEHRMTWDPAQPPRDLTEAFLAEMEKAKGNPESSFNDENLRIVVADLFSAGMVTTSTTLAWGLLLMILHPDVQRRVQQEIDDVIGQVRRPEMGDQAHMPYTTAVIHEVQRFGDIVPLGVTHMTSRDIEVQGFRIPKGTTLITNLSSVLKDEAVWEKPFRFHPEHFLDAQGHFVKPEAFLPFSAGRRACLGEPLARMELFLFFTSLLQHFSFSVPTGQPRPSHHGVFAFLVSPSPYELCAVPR
Thyrotropin-releasing hormone receptor (Homo sapiens), sequence (P34981 whole entry, looked up): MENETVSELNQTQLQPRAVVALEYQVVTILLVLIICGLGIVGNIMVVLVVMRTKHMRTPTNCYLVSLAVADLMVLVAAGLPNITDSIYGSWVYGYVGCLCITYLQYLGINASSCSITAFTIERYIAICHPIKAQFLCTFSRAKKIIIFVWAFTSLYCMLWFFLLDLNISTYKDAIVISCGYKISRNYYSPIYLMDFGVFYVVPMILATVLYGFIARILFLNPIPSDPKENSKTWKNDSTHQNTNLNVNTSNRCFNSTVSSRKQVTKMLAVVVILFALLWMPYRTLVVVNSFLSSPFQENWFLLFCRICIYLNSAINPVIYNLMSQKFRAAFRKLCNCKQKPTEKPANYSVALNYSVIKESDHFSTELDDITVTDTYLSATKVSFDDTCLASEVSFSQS

Structure (SMILES) | Potency [1] | Potency [2] | outcome [3] | Potency [4] | Potency [5] | outcome [6] | outcome [7] | outcome [8] | outcome [9] | Potency [10] | Potency [11] | outcome [12] | Potency [13] | max activation [14] | outcome [15] | Potency [16] | Potency [17] | Potency [18] | Potency [19] | Potency [20]
CC(=O)OCC(COC(C)=O)OC(C)=O | inactive | inactive | inactive | inactive | inactive | inactive | inactive | inactive | inactive | inactive | inactive | inactive | inactive | 3.67% (inactive) | inactive | inactive | inactive | – | – | –
Nc1ccn([C@H]2CC[C@@H](CO)O2)c(=O)n1 | inactive | – | – | inactive | inactive | inactive | inactive | inactive | inactive | inactive | inactive | inactive | inactive | – | – | inactive | 78.3 µM (active) and inactive | – | – | –
NC(=O)c1cnccn1 | inactive | inactive | inactive | inactive | inactive | inactive | inactive | inactive | inactive | inactive | inactive | inactive | inactive | – | – | 19.7 µM (active) and inactive | inactive | inactive | – | –
Nc1ccc(C(=O)O)cc1 | inactive | inactive | inactive | inactive | inactive | inactive | inactive | – | – | inactive | inactive | inactive | inactive | -4.61% (inactive) | inactive | inactive | inactive | – | inactive | –
O=C(c1ccccc1)c1ccccc1 | inactive | inactive | inactive | inactive | inactive | – | inactive | – | – | inactive | inactive | inactive | inactive | – | – | – | – | – | – | inactive
CCCN(CCC)S(=O)(=O)c1ccc(C(=O)O)cc1 | inactive | inactive | inactive | inactive | inactive | inactive | inactive | inactive | inactive | inactive | inactive | inactive | inactive | – | – | inactive | inactive | inactive | – | –
CC(O)CO (stereo unspecified) | inactive | inactive | inactive | inactive | inactive | inactive | inactive | inactive | inactive | inactive | inactive | inactive | inactive | 1.42% (inactive) | inactive | inactive and 1.56 µM (active) | inactive | – | – | –
CCCCC(CC)COC(=O)/C=C/c1ccc(OC)cc1 (stereo unspecified) | inactive | inactive | – | inactive | inactive | inactive | inactive | inactive | inactive | inactive | inactive | inactive | inactive | – | inactive | inactive | 39.8 µM (active) and 25.2 µM (active) and 24.5 µM (active) | – | – | –
